Results on 9 compounds are retold here after PubChem BioAssay.

SMILES strings stand for the structures. Activity calls are given as the source filed them.

Assay [1] relates to PRMT1 (protein arginine N-methyltransferase 1). Description: small molecules binding arginine methyltransferase PRMT1 – biochemical, small-molecule microarray, 635 nm fluorescence, primary screen (AID 1088).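 Further: binding of Prmt1 protein to compounds spotted on small-molecule microarray slides.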 Particulars: higher = more signal.
Assay [2] in a line: growth effects on S. cerevisiae YJM789 – YJM789 clinical isolate, OD600, 24 h, basal, primary screen (AID 1089).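 Further: growth of clinical yeast isolate S. cerevisiae YJM 789 seeded 1000 cells per well; test concentration not given here.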 The following applies: higher = more signal, called active from +8 up or from −8 down.
The nature of assay [3]: S. pombe growth modifiers, basal conditions – strain 972, OD600, 24 h, no modulator, primary screen (AID 1090).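 Further: basal condition with compound alone and no growth modifier present; test concentration not given here.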 The following applies: S. pombe 972 growth, higher = more signal, called active from +8 up or from −8 down.
A short description of assay [4]: budding yeast growth modifiers under rapamycin – strain BY4716, OD600, 96 h, primary screen (AID 1091). Further: test concentration not given here. Particulars: S. cerevisiae BY4716 + rapamycin, higher = more signal, called active from +8 up or from −8 down.
Assay [5] concerns the target Torsin-1A-interacting protein 2 (Homo sapiens) (UniProt Q8NFQ8). Description: small molecules binding lysate-expressed LULL1 – cell lysate, human LULL1 lysate, 635/667 nm fluorescence, primary screen (AID 1092).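 Further: probe is lysate of COS7 cells overexpressing human LULL1; score merges per-feature 667 nm fluorescence with signal-to-noise.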 The following applies: small-molecule microarray, hLULL1 lysate binding, 635 nm fluorescence; higher = more signal.
Assay [6] in a line: optical density change of DRC41 E. coli – strain DRC41, OD650, 24 h, E. coli filamentation project, primary screen (AID 1093).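 Further: MC1000 strain lacking acrAB efflux and sulA so SOS filamentation is blocked; test concentration not given here.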 The following applies: E. coli DRC41 growth, higher = more signal, called active from +8 up or from −8 down.
Assay [7] is described as follows: probe aLefty2 binding to arrayed compounds – biochemical, biotinylated probe, 635/667 nm fluorescence, primary screen (AID 1094).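 Further: score merges spot fluorescence near 667 nm with spot signal-to-noise ratio.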 The following applies: small-molecule microarray, higher = more signal.
The test system of assay [8] is Noggin (protein binding on small-molecule microarray). Description: small molecules binding Noggin protein – biochemical, 635/667 nm fluorescence, primary screen (AID 1095).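 Further: score merges 667 nm feature fluorescence with signal to noise over triplicate slides.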 The following applies: 635 nm fluorescence, higher = more signal.
Assay [9] deals with Neurogenic locus notch homolog protein 3 (Homo sapiens) (UniProt Q9UM47). Description: small molecules binding NOTCH3 protein – biochemical, 635/667 nm fluorescence, primary screen (AID 1096). The following applies: small-molecule microarray, 635 nm fluorescence, higher = more signal.
A short description of assay [10]: probe aEGFR binding to arrayed compounds – biochemical, biotinylated probe, 635/667 nm fluorescence, primary screen (AID 1097).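 Further: probe is a biotinylated anti-EGFR antibody binding compounds printed on slides; score combines fluorescence near 667 nm and signal to noise of each spot.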 Particulars: small-molecule microarray, higher = more signal.
In assay [11] the test system is Plasmodium falciparum Sir2 (PF13_0152, Sir2A). Description: Plasmodium falciparum Sir2A binding compounds – biochemical, small-molecule microarray, 635 nm fluorescence, primary screen (AID 1098).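 Further: score merges spot fluorescence intensity with its signal-to-noise ratio.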 The following applies: fluorescence 635 nm, higher = more signal.
The nature of assay [12]: probe aDKK1 binding to arrayed compounds – biochemical, biotinylated probe, 635/667 nm fluorescence, primary screen (AID 1099).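 Further: score merges 667nm spot fluorescence with signal to noise across triplicate slides; reference of the scale not given here.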 The following applies: small-molecule microarray, higher = more signal.
The nature of assay [13]: probe aCHRDL2 binding to arrayed compounds – biochemical, biotinylated probe, 635/667 nm fluorescence, primary screen (AID 1100). Particulars: small-molecule microarray, higher = more signal.
Assay [14] in a line: change in splice reporter luminescence, either direction, cell-based, HEK293, spliceosome inhibition project, primary screen (AID 1101).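 Further: HEK293 cells carrying a splicing-competent luciferase reporter gene; test concentration not given here.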 Particulars: HEK293 splicing luciferase reporter, 24 h, higher = more signal, called active from +8 up or from −8 down. On the technique in general: Reporter assays use an easily measured gene product as a stand-in for the process of interest.

Assay [15] deals with Fibroblast growth factor 10 (Homo sapiens) (UniProt O15520). Description: compounds binding fibroblast growth factor 10 – biochemical, small-molecule microarray, 635 nm fluorescence, primary screen (AID 1102). Particulars: FGF10 binding, fluorescence 635 nm, higher = more signal.
For assay [16], the system named is glycogen synthase kinase-3 (GSK3A per assay name; protocol says GSK3B). Description: compounds binding glycogen synthase kinase-3 – biochemical, small-molecule microarray, 635 nm fluorescence, GSK3A, primary screen (AID 1103). Further: the record names both GSK3A and GSK3B. The following applies: fluorescence 635 nm, higher = more signal.
For assay [17], the target named is Epidermal growth factor receptor (Homo sapiens) (UniProt P00533). Description: compounds binding epidermal growth factor receptor – biochemical, small-molecule microarray, 635 nm fluorescence, primary screen (AID 1104).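 Further: score merges 667 nm emission intensity with spot signal to noise over triplicate slides.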 The following applies: EGFR binding, higher = more signal.
The target of assay [18] is Follistatin-related protein 3 (Homo sapiens) (UniProt O95633). Description: compounds binding follistatin-related protein 3 – biochemical, small-molecule microarray, 635 nm fluorescence, primary screen (AID 1105).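 Further: score merges emission near 667 nm and signal to noise per printed spot across three slides.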 The following applies: FSTL3 binding, higher = more signal.
The target of assay [19] is Dickkopf-related protein 1 (Homo sapiens) (UniProt O94907). Description: small molecules binding DKK1 protein – biochemical, small-molecule microarray, 635 nm fluorescence scan, primary screen (AID 1106).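 Further: score merges emission near 667 nm with signal to noise over three replicate slides.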 Particulars: higher = more signal.
Assay [20] concerns Inhibin beta A chain (activin A). Description: small molecules binding activin A – biochemical, small-molecule microarray, 635 nm fluorescence scan, primary screen (AID 1107).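 Further: mouse activin A protein probed at 4.33 µg/mL on printed slides; score merges bound-protein fluorescence near 667 nm with spot signal-to-noise.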 The following applies: INHBA, higher = more signal.

Neurogenic locus notch homolog protein 3 (Homo sapiens), sequence (Q9UM47 whole entry, looked up): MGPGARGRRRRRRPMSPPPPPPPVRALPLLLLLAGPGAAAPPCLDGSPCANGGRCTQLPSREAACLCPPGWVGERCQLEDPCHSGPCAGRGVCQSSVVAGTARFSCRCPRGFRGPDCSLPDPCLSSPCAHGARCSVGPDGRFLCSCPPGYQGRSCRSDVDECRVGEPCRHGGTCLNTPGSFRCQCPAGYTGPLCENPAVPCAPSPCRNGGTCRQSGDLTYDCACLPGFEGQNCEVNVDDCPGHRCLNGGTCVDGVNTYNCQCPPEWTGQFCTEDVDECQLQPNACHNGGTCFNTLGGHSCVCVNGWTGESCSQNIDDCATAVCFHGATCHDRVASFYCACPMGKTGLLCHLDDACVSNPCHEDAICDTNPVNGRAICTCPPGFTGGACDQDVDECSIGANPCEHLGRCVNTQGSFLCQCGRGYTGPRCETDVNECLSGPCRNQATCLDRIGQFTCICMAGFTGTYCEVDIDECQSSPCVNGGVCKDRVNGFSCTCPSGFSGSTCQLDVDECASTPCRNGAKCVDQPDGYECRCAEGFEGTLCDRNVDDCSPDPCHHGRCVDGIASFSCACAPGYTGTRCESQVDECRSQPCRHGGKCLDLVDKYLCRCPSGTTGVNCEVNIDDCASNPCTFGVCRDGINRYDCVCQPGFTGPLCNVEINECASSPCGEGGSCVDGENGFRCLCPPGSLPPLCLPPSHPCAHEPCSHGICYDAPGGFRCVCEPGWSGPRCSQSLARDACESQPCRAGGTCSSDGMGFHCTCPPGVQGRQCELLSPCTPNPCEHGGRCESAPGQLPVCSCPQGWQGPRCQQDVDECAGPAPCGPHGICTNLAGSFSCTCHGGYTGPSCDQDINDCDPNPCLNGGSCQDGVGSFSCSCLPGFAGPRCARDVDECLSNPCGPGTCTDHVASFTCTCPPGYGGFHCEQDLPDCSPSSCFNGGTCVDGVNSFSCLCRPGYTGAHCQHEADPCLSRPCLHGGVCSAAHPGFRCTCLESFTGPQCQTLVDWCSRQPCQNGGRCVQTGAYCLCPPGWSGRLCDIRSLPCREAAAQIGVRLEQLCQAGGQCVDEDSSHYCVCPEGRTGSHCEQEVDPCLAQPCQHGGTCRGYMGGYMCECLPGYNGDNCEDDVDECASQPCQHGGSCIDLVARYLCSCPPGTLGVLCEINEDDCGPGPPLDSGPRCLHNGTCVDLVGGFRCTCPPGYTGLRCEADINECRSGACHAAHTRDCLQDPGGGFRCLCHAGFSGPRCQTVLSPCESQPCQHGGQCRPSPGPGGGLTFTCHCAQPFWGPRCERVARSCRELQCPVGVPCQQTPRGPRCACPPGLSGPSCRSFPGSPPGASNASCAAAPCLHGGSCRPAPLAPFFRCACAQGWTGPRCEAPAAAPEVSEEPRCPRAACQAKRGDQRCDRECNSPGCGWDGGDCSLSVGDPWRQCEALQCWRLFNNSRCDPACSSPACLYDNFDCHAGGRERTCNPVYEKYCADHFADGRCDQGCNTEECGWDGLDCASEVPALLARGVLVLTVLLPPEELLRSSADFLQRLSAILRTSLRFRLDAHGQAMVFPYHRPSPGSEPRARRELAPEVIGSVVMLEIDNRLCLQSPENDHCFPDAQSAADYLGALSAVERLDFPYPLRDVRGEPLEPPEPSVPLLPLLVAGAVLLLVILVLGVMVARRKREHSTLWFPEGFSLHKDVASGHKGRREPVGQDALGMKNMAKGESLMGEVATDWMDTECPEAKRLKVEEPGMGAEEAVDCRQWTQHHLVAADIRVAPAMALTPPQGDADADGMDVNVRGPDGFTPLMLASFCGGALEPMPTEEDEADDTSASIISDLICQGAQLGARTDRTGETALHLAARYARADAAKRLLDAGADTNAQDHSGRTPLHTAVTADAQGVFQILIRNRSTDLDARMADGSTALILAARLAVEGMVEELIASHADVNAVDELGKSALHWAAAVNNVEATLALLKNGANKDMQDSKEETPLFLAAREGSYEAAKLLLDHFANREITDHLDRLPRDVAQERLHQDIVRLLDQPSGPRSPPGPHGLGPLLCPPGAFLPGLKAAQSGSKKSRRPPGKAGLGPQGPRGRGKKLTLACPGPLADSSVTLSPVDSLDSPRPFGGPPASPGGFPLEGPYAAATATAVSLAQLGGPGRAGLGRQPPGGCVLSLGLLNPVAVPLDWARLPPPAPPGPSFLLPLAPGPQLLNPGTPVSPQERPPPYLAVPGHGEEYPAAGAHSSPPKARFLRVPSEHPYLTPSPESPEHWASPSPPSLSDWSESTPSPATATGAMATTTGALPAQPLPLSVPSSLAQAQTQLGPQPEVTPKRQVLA
Torsin-1A-interacting protein 2 (Homo sapiens), sequence (Q8NFQ8 whole entry, looked up): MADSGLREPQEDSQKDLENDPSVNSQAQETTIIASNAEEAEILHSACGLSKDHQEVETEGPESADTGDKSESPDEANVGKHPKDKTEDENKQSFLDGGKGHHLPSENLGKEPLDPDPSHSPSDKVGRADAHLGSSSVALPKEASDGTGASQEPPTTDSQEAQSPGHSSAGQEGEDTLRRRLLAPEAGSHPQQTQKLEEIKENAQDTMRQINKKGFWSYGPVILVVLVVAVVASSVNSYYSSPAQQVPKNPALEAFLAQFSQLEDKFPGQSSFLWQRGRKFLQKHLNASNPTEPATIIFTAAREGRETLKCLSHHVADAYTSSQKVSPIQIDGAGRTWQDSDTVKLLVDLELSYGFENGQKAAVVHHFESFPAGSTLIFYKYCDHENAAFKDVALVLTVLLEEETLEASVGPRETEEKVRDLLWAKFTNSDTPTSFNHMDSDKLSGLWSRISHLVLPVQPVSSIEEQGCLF
Epidermal growth factor receptor (Homo sapiens), sequence (P00533 whole entry, looked up): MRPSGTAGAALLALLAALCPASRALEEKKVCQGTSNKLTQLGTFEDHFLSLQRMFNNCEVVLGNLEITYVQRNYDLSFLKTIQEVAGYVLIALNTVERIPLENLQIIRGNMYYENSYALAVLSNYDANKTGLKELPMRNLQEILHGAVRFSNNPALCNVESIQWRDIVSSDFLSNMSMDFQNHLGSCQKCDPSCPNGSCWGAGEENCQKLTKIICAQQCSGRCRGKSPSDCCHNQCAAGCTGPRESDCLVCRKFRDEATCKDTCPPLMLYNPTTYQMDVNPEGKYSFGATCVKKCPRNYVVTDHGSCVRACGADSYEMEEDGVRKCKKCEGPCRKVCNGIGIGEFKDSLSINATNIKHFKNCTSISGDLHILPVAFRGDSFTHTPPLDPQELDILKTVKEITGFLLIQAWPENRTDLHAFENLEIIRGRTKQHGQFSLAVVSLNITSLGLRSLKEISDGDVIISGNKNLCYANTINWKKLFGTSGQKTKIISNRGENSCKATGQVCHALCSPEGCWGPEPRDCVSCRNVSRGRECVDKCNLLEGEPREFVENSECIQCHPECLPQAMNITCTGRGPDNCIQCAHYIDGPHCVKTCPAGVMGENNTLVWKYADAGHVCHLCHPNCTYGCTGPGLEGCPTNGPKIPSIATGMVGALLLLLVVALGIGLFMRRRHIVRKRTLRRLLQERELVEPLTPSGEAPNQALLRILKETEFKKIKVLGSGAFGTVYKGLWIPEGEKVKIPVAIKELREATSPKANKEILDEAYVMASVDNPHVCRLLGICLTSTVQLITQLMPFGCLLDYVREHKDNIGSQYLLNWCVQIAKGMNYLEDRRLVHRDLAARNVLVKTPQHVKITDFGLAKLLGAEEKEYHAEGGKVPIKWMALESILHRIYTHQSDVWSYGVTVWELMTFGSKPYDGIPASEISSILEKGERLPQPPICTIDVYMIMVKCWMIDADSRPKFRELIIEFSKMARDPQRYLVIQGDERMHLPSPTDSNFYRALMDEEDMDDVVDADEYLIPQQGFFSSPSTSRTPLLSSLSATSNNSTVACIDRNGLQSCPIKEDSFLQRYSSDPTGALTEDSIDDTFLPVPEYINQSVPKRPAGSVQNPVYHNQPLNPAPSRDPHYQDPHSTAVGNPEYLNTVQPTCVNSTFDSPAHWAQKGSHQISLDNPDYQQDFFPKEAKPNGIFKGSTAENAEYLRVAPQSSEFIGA
Dickkopf-related protein 1 (Homo sapiens), sequence (O94907 whole entry, looked up): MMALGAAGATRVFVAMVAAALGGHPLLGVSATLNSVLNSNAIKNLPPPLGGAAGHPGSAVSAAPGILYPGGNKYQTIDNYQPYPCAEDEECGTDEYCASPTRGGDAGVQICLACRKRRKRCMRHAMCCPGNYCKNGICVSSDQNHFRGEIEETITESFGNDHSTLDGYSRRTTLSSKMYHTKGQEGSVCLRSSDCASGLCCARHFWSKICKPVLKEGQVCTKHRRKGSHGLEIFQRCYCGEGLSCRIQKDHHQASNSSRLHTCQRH
Fibroblast growth factor 10 (Homo sapiens), sequence (O15520 whole entry, looked up): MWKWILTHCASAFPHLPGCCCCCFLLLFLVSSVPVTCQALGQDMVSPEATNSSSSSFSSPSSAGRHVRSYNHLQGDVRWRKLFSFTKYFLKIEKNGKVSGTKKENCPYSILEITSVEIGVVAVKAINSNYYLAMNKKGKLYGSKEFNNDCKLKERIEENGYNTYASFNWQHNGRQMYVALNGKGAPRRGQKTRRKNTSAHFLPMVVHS
Follistatin-related protein 3 (Homo sapiens), sequence (O95633 whole entry, looked up): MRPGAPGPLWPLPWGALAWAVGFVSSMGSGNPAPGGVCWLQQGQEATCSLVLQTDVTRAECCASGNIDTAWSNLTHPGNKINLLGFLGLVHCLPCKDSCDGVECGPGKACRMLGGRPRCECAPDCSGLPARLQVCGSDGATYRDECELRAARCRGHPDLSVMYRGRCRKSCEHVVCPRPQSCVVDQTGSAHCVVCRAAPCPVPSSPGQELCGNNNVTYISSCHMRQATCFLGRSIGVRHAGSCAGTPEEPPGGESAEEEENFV

Turning to `CCCC[C@@H]1C[C@H]1[C@@H](NC(=O)c1cccs1)c1ccc(Cl)cc1`, the composite z-score in assay [1] is -0.117; in [5] it was 0.795; in [7] it was -0.168; in [8], -1.69; in [9], -1.73; in [10], -0.288. Besides, the composite z-score in [11] is 0.509; in [12] it was 0.517; in assay [13], 0.943; in [15] it was -1.5; in assay [16] it was -1.13; in assay [17] it was -1.34. For the same compound, the composite z-score was -2.23 in assay [18], -1.75 in assay [19] and 0.269 in assay [20]. Also, the z-score is -0.0596 (inactive) in assay [2]; 0.806 (inactive) in [3]; 0.413 (inactive) in assay [4]; -1 (inactive) in assay [6]; -2.23 (inactive) in [14].

Take `CO[C@H]1COC(=O)CC=C[C@H](C)COC(=O)[C@@H](OCc2ccccc2)C=C[C@@H]1C`: the composite z-score was 1.52 in assay [1]; 0.059 in assay [5]; -0.368 in [7]; 2.03 in assay [8]; -0.532 in assay [9]; -0.322 in assay [10]. The composite z-score in [11] was 0.558; in assay [12] it was -1.12; in [13], -1.62; in assay [15], 0.429; in assay [16], 1.28; in assay [17], 0.711. Further, the composite z-score in assay [18] came out at 1.2; in assay [19], 2.07; in assay [20] it was 0.924. Further, the z-score is 0.0706 (inactive) in assay [2]; -1.39 (inactive) in assay [3]; -0.993 (inactive) in [4]; 0.0129 (inactive) in [6]; -1.71 (inactive) in [14].

For the compound `O=C1C2C=CC(C(O)C(c3ccccc3)c3ccccc3)N(Nc3ccc([N+](=O)[O-])cc3)C2C(=O)N1c1ccccc1` (stereo not given), the composite z-score in assay [1] was 1.38; in assay [5], 3.67; in assay [7], 0.109; in assay [8], -0.181; in assay [9], 1.07; in assay [10] it was 0.121. The composite z-score in assay [11] was found to be 0.375; in assay [12] it was 0.569; in assay [13] it was 0.767; in assay [15] it was 1.04; in [16] it was 1.32; in assay [17], 0.66. The values for the composite z-score in assay [18], in assay [19] and in [20] were 0.955, 0.331 and 0.814, respectively. The z-score in assay [2] was 0.384 (inactive); in [3], 1.86 (inactive); in assay [4], 2.85 (inactive); in assay [6], -0.07 (inactive); in [14], 0.597 (inactive).

With `Cc1ccc(S[C@]2(C(=O)NCCN3CCOCC3)CC(=O)N(C3Cc4ccccc4C3)[C@@H]2c2ccc(CO)cc2I)cc1`, the composite z-score in [1] is 1.01; in assay [5], 1.96; in assay [7] it was 0.366; in [8], -1.62; in assay [9], -0.484; in [10], -0.204. In addition, the composite z-score was 1.84 in [11]; 0.696 in assay [12]; 1.18 in assay [13]; -0.303 in assay [15]; -0.909 in assay [16]; -1.65 in assay [17]. Besides, the composite z-score is -0.359 in [18], -0.408 in [19] and 0.72 in assay [20]. In addition, the z-score was -2.08 (inactive) in assay [2]; -5.05 (inactive) in assay [3]; 0.401 (inactive) in assay [4]; 1.75 (inactive) in assay [6]; -1.16 (inactive) in assay [14].

As for `O=C/C=C/c1ccc(/C=C/c2ccccc2)cc1`, the composite z-score in assay [1] is -0.742; in assay [5] it was -0.917; in assay [7], 0.0262; in assay [8], -0.43; in [9], -1.2; in assay [10], -0.225. Further, the composite z-score is -0.636 in [11]; -0.287 in assay [12]; 0.616 in assay [13]; -0.77 in assay [15]; -0.386 in assay [16]; 0.193 in [17]. The figures for the composite z-score in assay [18], in [19] and in assay [20] were 0.233, -0.278 and 1.47, respectively. Further, the z-score is -2.92 (inactive) in [2]; -19.7 (active) in [3]; -1.59 (inactive) in assay [4]; 1.51 (inactive) in assay [6]; -0.653 (inactive) in assay [14].

Take `CCOC(=O)C[C@H]1[C@H](OC(=O)c2ccccc2-c2ccccc2)[C@@H](NC(=O)C2CCCCC2)c2cc(OCCCO)ccc2N1C(=O)c1ccccc1`: the composite z-score in [1] is 0.884; in [5] it was 0.928; in assay [7], -0.0498; in [8], 0.203; in [9] it was 0.352; in assay [10], 0.232. Moreover, the composite z-score in [11] is 0.253; in [12], -0.116; in assay [13], -0.489; in assay [15], 1.43; in assay [16], 0.524; in assay [17] it was 0.797. For the same compound, the results for the composite z-score in assay [18], in [19] and in [20] were 0.437, 0.436 and 0.16, respectively. Also, the z-score in [2] is 1.2 (inactive); in assay [3], 0.543 (inactive); in assay [4], 1 (inactive); in assay [6], 2.19 (inactive); in assay [14], -1.02 (inactive).

`C[C@H]1NC(=O)[C@@H](C)NC(=O)[C@@]23C(=O)N[C@@H](Cc4ccccc4)C2[C@H](C)[C@@]2(C)O[C@H]2C3/C=C/C/C=C\CNC1=O` (stereo not given in full): the composite z-score is -0.0842 in [1]; -0.968 in assay [5]; -0.142 in assay [7]; -0.142 in [8]; -0.129 in assay [9]; -0.131 in [10]. In addition, the composite z-score in [11] is 1.66; in assay [12], -0.581; in assay [13], -0.781; in assay [15] it was 0.14; in assay [16], 0.0002; in [17] it was 0.0021. For the same compound, the composite z-score in [18] was 0.171; in assay [19], 0.422; in assay [20] it was 1.28. The z-score is 1 (inactive) in assay [2]; -0.696 (inactive) in assay [3]; 0.581 (inactive) in assay [4]; 2.41 (inactive) in [6]; -0.697 (inactive) in [14].

With `COCCOC(=O)N1C(=O)[C@@]2(c3cc(C#CC4=CCCCC4)ccc31)[C@H](C(=O)NC[C@H](O)c1ccccc1)[C@H]1C(=O)O[C@H](c3ccccc3)[C@H](c3ccccc3)N1[C@@H]2c1ccccc1OCCO`, the composite z-score was 1.56 in assay [1]; 1.91 in [5]; 0.306 in assay [7]; 1.13 in assay [8]; 1.07 in assay [9]; -0.0316 in [10]. Moreover, the composite z-score in assay [11] was found to be 1.28; in assay [12] it was 0.659; in assay [13], 0.635; in [15] it was 0.533; in assay [16] it was 1.05; in assay [17], 0.366. Further, the composite z-score was found to be 1.08 in assay [18], 0.599 in assay [19] and 1.13 in [20]. In addition, the z-score in [2] was 2.24 (inactive); in [3], 1.79 (inactive); in [4], 4.71 (inactive); in assay [6], -0.0963 (inactive); in [14], -1.5 (inactive).

Turning to `O=C(CS)NCCCCCNC(=O)[C@H]1C[C@H]2C(=O)N3CCC[C@H]3C(=O)N2[C@H]1c1ccc(O)cc1`, the composite z-score in [1] was -0.183; in assay [5], 0.0874; in assay [7], -0.0961; in assay [8], 0.0529; in assay [9] it was -1.17; in assay [10], -0.184. The composite z-score was 0.203 in assay [11]; -0.18 in [12]; -0.196 in assay [13]; -0.0763 in assay [15]; -1.07 in assay [16]; 0.392 in [17]. Further, the composite z-score in assay [18] is -0.47; in assay [19] it was 0.844; in assay [20], 0.594. The z-score in assay [2] is -0.0414 (inactive); in [3], -1.25 (inactive); in [4] it was 0.0236 (inactive); in [6], 1.62 (inactive); in assay [14], -1.45 (inactive).
